A selection: hits, their analogues and other compounds. The true share with any hit is near 1.3%.
NR2F2 inh: NR2F2 (human) inhibition, primary screen; inhibition, % at 8.6 µM; P24468; 370,000 compounds, 0.7% hits; HEK293T NGFI-A luciferase reporter, luminescence;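 active = inhibition above a per-plate cutoff, mean inhibition of test wells between control levels plus 3 SD, cut at about 38% in these data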;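 note: cells cotransfected with COUP-TFII expression vector driving the NGFI-A reporter; 0% = median of COUP-TF2 test wells and 100% = reporter-only cells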
Target sequence (P24468 whole entry, looked up): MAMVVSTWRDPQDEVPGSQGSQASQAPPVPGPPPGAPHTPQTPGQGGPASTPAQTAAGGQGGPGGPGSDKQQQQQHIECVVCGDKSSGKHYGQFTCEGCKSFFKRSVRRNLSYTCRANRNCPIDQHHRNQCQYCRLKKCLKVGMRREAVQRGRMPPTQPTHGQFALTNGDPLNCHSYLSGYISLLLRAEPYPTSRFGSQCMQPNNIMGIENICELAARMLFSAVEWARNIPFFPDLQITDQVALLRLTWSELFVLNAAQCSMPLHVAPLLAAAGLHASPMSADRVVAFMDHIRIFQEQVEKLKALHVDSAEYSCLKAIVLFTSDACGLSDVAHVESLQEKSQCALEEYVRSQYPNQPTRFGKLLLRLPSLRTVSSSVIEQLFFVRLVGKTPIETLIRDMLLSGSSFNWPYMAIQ
LRH-1 inv ag: NR5A2 inverse agonism in reporter assay; O00482; HEK293T StAR-luciferase reporter, LRH-1 transfected, 24 h; inhibition, % at 3.6 µM; 360,000 compounds, 0.13% hits;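 active = inhibition above the mean inhibition of all tested compounds plus 3 SD, cut at about 73% in these data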;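 note: 0% = DMSO wells and 100% = reporter-only cells lacking LRH-1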
NCOA1 inh: inhibitors of human steroid receptor coactivator 1 (SRC1) | inhibition, % at 3.6 µM | HEK293 GAL4-SRC1 luciferase reporter, luminescence | Q15788 | 360,000 compounds, 0.12% hits;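 active = inhibition above the campaign mean plus 3 SD, with each screening campaign given its own cutoff, cut at about 60% in these data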;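 note: 0% = DMSO treated cells and 100% = gossypol at 36 µM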
NCOA3 inh: human NCOA3 inhibition; AID 588352; HEK293 GAL4-SRC3 luciferase reporter, luminescence; Q9Y6Q9; 360,000 compounds, 0.17% hits; inhibition, % at 3.6 µM;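 active = inhibition above a per-campaign cutoff, the mean of all compounds plus 3 SD, cut at about 60% in these data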;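 note: 0% = DMSO-treated cells and 100% = gossypol-treated cells at 36 µM; higher means less SRC3-driven luciferase light from the GAL4 reporter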
Gli-Sufu antag: blocks Gli-Sufu signaling in a luciferase reporter | 340,000 compounds, 0.74% hits | inhibition, % at 5 µM | Sufu-KO-LIGHT fibroblasts, Gli luciferase reporter luminescence;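 active = inhibition above about 55%, limit read from the data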;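 note: 0% = DMSO-treated cells and 100% = wells with medium but no cells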
NCOA2 inhibitor: inhibits human steroid receptor coactivator 2; Q15596; HEK293 GAL4-SRC2 luciferase reporter, luminescence; inhibition, % at 9 µM; 370,000 compounds, 0.17% hits; AID 651957;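 active = inhibition above the mean inhibition of all tested compounds plus 3 SD, set per campaign, cut at about 52% in these data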;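 note: 0% = DMSO treated cells and 100% = cells given Gossypol at 36 µM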
Gli antag conf: confirmation of Gli-SUFU pathway antagonists | shares compounds with Gli-Sufu antag | Sufu-KO-LIGHT cells, Gli luciferase reporter, luminescence | inhibition, % at 5 µM | 2,500 compounds, 40% hits;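 active = mean inhibition at 5 µM reaching about 45%, limit read from the data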;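 note: plate controls were DMSO-treated cells for no effect and wells lacking cells for full effect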
Gli cytotox: cytotoxic in Gli-SUFU antagonist counter-screen. Sufu-KO-LIGHT cells cytotoxicity, ATP luminescence. cytotoxicity, % at 5 µM. 2,500 compounds, 32% hits. shares compounds with Gli-Sufu antag;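 active = mean cytotoxicity at 5 µM above about 25%, limit read from the data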;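 note: cells exposed to compound overnight for roughly 16 to 18 hours; plate controls were DMSO wells with cells for no effect and medium without cells for full effect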
Wnt3a counter: Wnt3a reporter inhibition counter-screen | Wnt-LIGHT cells, Wnt3a-driven luciferase reporter, luminescence | 2,500 compounds, 20% hits | shares compounds with Gli-Sufu antag | inhibition, % at 6.25 µM;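 active = mean inhibition above about 25%, limit read from the data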
* hit, by the source's call; . = not tested or not shown.

SMILES	NR2F2 inh	LRH-1 inv ag	NCOA1 inh	NCOA3 inh	Gli-Sufu antag	NCOA2 inhibitor	Gli antag conf	Gli cytotox	Wnt3a counter
O=C(C1CC1)N1CCN(c2ccc([N+](=O)[O-])cc2)CC1	-7	5	-210	3	53	-4	23	11	1
CCOC(=O)c1sc(NC(=O)Nc2ccccc2F)nc1C	7	-17	16	23	51	16	41	49*	85*
COc1ccc(/C=C(/NC(=O)c2ccccc2)C(=O)N/N=C/c2ccc3c(c2)OCO3)cc1OC	2	9	-15	-9	84*	4	18	0	-7
COC(=O)Cn1cccc1C(=O)c1ccccc1	-1	10	-9	8	1	1	.	.	.
COC(=O)C1CN(CCc2ccccc2)CCS(=O)(=O)N1Cc1ccccc1F (centres undefined)	-11	.	.	.	.	1	.	.	.
Cc1ccc(CNC(=O)CN(c2ccc(C)cc2)S(=O)(=O)c2c(C)n[nH]c2C)cc1	-3	4	10	-7	57*	13	26	9	37*
CCCCN1/C(=C/c2ccc3ccccc3[n+]2CC)Sc2ccccc21	.	48	21	49	88*	.	.	.	.
CCN(CC)S(=O)(=O)c1ccc(NC(=O)Cn2c(=O)oc3ccccc32)cc1	-17	5	-8	-24	31	-25	.	.	.
COc1ccc(C2=Nn3c(nnc3-c3ccccc3OC)SC2)cc1OCC1CC1	-94	60	-2	-1	65*	22	60*	65*	-105
CCOC(=O)c1c(C2COc3ccccc3O2)csc1N (centres undefined)	-3	-1	4	7	55	-6	13	29*	-19
O=[N+]([O-])c1cccc(-c2nnc(C34CC5CC(CC(C5)C3)C4)o2)c1	4	5	10	9	77*	16	11	7	-14
Cc1cc(C(=O)COC(=O)c2cccc(S(=O)(=O)N(C)C)c2)c(C)n1CC1CCCO1 (centres undefined)	-5	-55	-22	-37	23	-17	.	.	.
COc1cccc(/C=N/NC(=O)C(=O)Nc2ccccc2OC(F)(F)C(F)F)c1O	6	15	43	54	80*	7	72*	47*	66*
O=C(c1cccc(I)c1)N1CCC(Oc2cccnc2)CC1	-8	.	.	.	.	-13	.	.	.
O=C(OCCOc1ccc(Cl)cc1)c1cc(S(=O)(=O)N2CCCCC2)ccc1N1CCOCC1	9	14	6	0	69*	-13	68*	32*	26*
Cc1cccc(NC(=O)C2CCCN(C(=O)Nc3ccccc3)C2)c1C (centres undefined)	11	-17	1	14	58*	-22	4	24	-17
O=C(CCN1CCCC1=O)NC1CCCc2c1cnn2-c1ccccc1F (centres undefined)	3	8	2	-4	-3	9	.	.	.
COc1ccc(-c2cc(C)no2)cc1S(=O)(=O)NCCCN1CCN(c2ccccc2)CC1	6	-8	4	12	30	-32	.	.	.
CC(C)(C)NC(=O)C(=O)NNC(=O)c1cccc(F)c1	-26	-30	-29	-29	84*	-29	-1	9	-28
O=S1(=O)c2ccc(N3CCN(Cc4ccccc4F)CC3)cc2Oc2ccccc2CN1Cc1cn(Cc2ccc(C(F)(F)F)cc2)nn1	3	.	.	.	.	19	.	.	.
COc1ccc(C(=O)CSc2nnc(-c3ccccc3)n2-c2ccc(Cl)cc2)cc1	-6	.	.	.	.	4	.	.	.
O=C(NCCc1c[nH]c2ccccc12)OCc1cn(-c2ccc(F)cc2F)nn1	6	.	.	.	.	-2	.	.	.
O=C(CCSc1nnc2scc(-c3ccccc3)n12)NCc1ccc2c(c1)OCO2	-12	-2	0	11	-4	-10	.	.	.
COCCn1c(SCC(=O)/C=C2\N(C)c3ccccc3C2(C)C)nnc1-c1ccncc1	-1	6	4	1	59*	42	34	2	-35
